The record followed here is ChEMBL document CHEMBL4513141, “CO-ADD screening of NIH (USA) - Clinical Collection” (2021).

One may read the Inhibition as the drop in the measured response relative to a control, in per cent.

Results with a measured potency or affinity are listed apart.

The subject of one assay is Staphylococcus aureus. The following applies: Concentration 20 uM; ASSAY_TEST Inhibition of Bacterial Growth; detection method Absorption (OD600); MEDIA CAMHB; plate type 384well; NBS; CORNING #3640; time 18 hr.
The test system of the next assay is Escherichia coli. The following applies: Concentration 20 uM; ASSAY_TEST Inhibition of Bacterial Growth; detection method Absorption (OD600); MEDIA CAMHB; plate type 384well; NBS; CORNING #3640; time 18 hr.

Take `CC(=O)O[C@]1(C(C)=O)CC[C@H]2[C@@H]3C=C(C)C4=CC(=O)CC[C@]4(C)[C@H]3CC[C@@]21C` [MEGESTROL ACETATE]: the Inhibition in the assay with Staphylococcus aureus is recorded as 14.19%; in the assay with Escherichia coli, 0.92%.

Turning to `CN(C)CC/C=C1/c2ccccc2COc2ccc(CC(=O)O)cc21.Cl` [OLOPATADINE HYDROCHLORIDE], the figures for the Inhibition in the assay on Staphylococcus aureus and in the assay with Escherichia coli were -18.81% and 1.13%, respectively.

As for `CCN1CC(CCN2CCOCC2)C(c2ccccc2)(c2ccccc2)C1=O.Cl` (centres undefined), the Inhibition with Staphylococcus aureus is on record as -18.77%; in the assay on Escherichia coli, 2.66%.

Turning to `CCCNC(=O)NS(=O)(=O)c1ccc(Cl)cc1` [CHLORPROPAMIDE], the Inhibition in the assay on Staphylococcus aureus is reported as 17.96%; in the assay on Escherichia coli it was 2.94%.

`NC(=O)c1cccnc1` [NIACINAMIDE]: the Inhibition is reported as 11.51% in the assay with Staphylococcus aureus and 3.02% in the assay on Escherichia coli.

For the compound `NNCCc1ccccc1.O=S(=O)(O)O` [PHENELZINE SULFATE], the Inhibition in the assay on Staphylococcus aureus is -0.33%; with Escherichia coli it was 5.31%.

As for `Cl.O=C1c2c(O)ccc(O)c2C(=O)c2c(NCCNCCO)ccc(NCCNCCO)c21`, the Inhibition in the assay with Staphylococcus aureus is recorded as -9.15%; in the assay with Escherichia coli, 4.04%.

Regarding `CCCNC(C)C(=O)Nc1ccccc1C.Cl` (centres undefined) [PRILOCAINE HYDROCHLORIDE], the Inhibition with Staphylococcus aureus is 16.77%; in the assay on Escherichia coli it was 4.99%.

Turning to `CN(C)c1nc(N(C)C)nc(N(C)C)n1` [ALTRETAMINE], the Inhibition in the assay with Staphylococcus aureus is 15.78%; with Escherichia coli, -2.16%.

For the compound `CC(C)(S)C(N)C(=O)O` (stereo not drawn) [DL-PENICILLAMINE], the Inhibition in the assay with Staphylococcus aureus was 15.93%; in the assay on Escherichia coli it was -3.28%.

For `COc1ccc2cc(CCC(C)=O)ccc2c1` [NABUMETONE], the figures for the Inhibition in the assay on Staphylococcus aureus and with Escherichia coli were 14% and 3.66%, respectively.

With `CCC(=O)O[C@]1(C(=O)CCl)[C@@H](C)C[C@H]2[C@@H]3CCC4=CC(=O)C=C[C@]4(C)[C@@]3(F)[C@@H](O)C[C@@]21C` [CLOBETASOL PROPIONATE], the Inhibition in the assay with Staphylococcus aureus was -12.08%; in the assay with Escherichia coli it was -1.37%.
